# TIM10 inh = TIM10 yeast growth inhibition; S. cerevisiae TIM10 strain growth, BacTiter-Glo luminescence, 24 h; inhibition, % at 10 µM; 330,000 compounds, 1.4% hits; AID 463195;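 active = inhibition of 40% or more at the single tested concentration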;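 note: wild-type TIM10 isogenic control strain grown at permissive 25 °C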
# SKKanGAS inh = blocks kanamycin growth of S. pyogenes SKKanGAS strain | BacTiter-Glo, 6 h | inhibition, % at 7.5 µM | 300,000 compounds, 1.3% hits | AID 1662;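 active = mean replicate score, as percent of positive control median, at least 50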;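 note: strain carries kanamycin resistance gene driven by streptokinase promoter and grows in 40 µg/ml kanamycin; loss of luminescence reflects streptokinase promoter inhibition or plain growth inhibition; 0% = median of DMSO wells and 100% = positive control at its reference dose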
# V-ATPase pHluor = alters yeast V-ATPase proton transport; 350,000 compounds, 0.37% hits; AID 504577; response, % at 10 µM; S. cerevisiae, pHLuorin cytosolic pH fluorescence; in the data active = response mostly above about 7.3%, no sharp cut-off; inactive = mostly below about 5.4%; note: actives read high
# tim23-1 inh = tim23-1 yeast growth inhibition. S. cerevisiae tim23-1 growth, BacTiter-Glo luminescence, 24 h. inhibition, % at 20 µM. 330,000 compounds, 1.3% hits. AID 463212;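 active = growth inhibition of the mutant yeast at or above 50%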;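 note: temperature-sensitive mutant grown at 25 °C; plate controls were DMSO-treated mutant yeast for no effect and medium wells lacking yeast for full effect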
# PfHsp90 yeast 2 = inhibits growth of yeast expressing Plasmodium falciparum Hsp90 | inhibition, % at 9.4 µM | S. cerevisiae expressing PfHsp90, BacTiter-Glo ATP, 48 h; yeast lacking PDR1 and PDR3 efflux regulators | 310,000 compounds, 0.32% hits;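 active = every replicate shows inhibition above about 80%, whatever the replicate mean, limit read from the data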;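 note: 0% = DMSO neutral controls and 100% = 20 µM radicicol positive controls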
# tim10-1 inh = inhibits growth of tim10-1 mutant yeast | S. cerevisiae tim10-1 ts strain growth, BacTiter-Glo, 24 h | inhibition, % at 20 µM | 330,000 compounds, 2.2% hits;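 active = inhibition of at least 40%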;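 note: mutant grown at 25 °C; 0% = DMSO wells with yeast and 100% = wells holding no yeast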
# An asterisk follows results filed as active; x = not tested or not shown. Hits are enriched below; roughly 4.6% of the tested compounds scored in any of these assays.
SMILES,TIM10 inh,SKKanGAS inh,V-ATPase pHluor,tim23-1 inh,PfHsp90 yeast 2,tim10-1 inh
Cc1nn(-c2cccc(C(F)(F)F)c2)c(Cl)c1/C=N/Nc1cccc(C(=O)O)c1,x,9,4,x,-3,x
CC(C)CCSc1nc2[nH]ncc2c(=O)[nH]1,-2,0,48*,12,-38,9
CCOC(=O)c1ccc(NC(=O)c2nc[nH]c2C(=O)NCCCCCNC(=O)OC(C)(C)C)cc1,15,64*,-4,22,-34,25
C=CCNC(=S)NNc1nc(Nc2ccccc2)nc(N2CCCCC2)n1,14,8,2,14,-16,35
CCn1ccc(C(=O)NC2C(=O)N3C(C(=O)O)=C(C)CSC23)n1 (stereo not drawn),-8,-6,2,8,-57,-9
COc1ccc(-c2cc(-c3ccccc3)nc(SC(C)C(=O)O)c2C#N)cc1 (stereo not drawn),8,32,-3,33,-30,17
CN(C)S(=O)(=O)c1cccc(NC(=O)/C=C/c2ccc(S(=O)(=O)N3CCOCC3)cc2)c1,3,x,-3,5,-7,2
CCOc1ccc(N=C(NN)c2ccc3ccccc3n2)cc1,20,27,-1,23,6,11
CCOC(=O)C1CCN(C(=O)c2ccc3c(=O)n4nc(Nc5cc(C)ccc5C)sc4nc3c2)CC1,12,50*,-3,20,-15,25
COc1ccc(OC)c(S(=O)(=O)N2CCCC(C(=O)N3CCCCCC3)C2)c1 (stereo not drawn),14,-8,-1,25,2,25
CCOC(=O)C1(Cc2cccc(F)c2)CCN(C(=O)c2ccoc2C)CC1,-6,-11,-1,23,-24,-18
Cn1nnnc1SCC1=C(C(=O)O)N2C(=O)C(NC(=O)Cn3nc(C(F)F)cc3C3CC3)C2SC1 (stereo not drawn),5,104*,2,10,-6,15
CC(Oc1cccc(Cl)c1)C(=O)Nc1ccccc1N1CCCCC1 (stereo not drawn),-5,73*,6,-4,17,-22
O=C(c1ccccc1)c1cc(Cl)ccc1N1C(=O)C=CC1=O,x,x,13*,x,107*,x
O=C(COC(=O)Cc1cn2ccsc2n1)Nc1nc2ccccc2s1,6,80*,0,21,-3,20
CCOC(=O)COc1ccc2ccccc2c1/C=C/[N+](=O)[O-],x,11,-2,x,104*,x
Cc1ccc(C)c(-c2cc(C(=O)NC3CC3)c3ccccc3n2)c1,-7,x,3,22,9,-14
O=C(N/N=C/c1cc(Br)ccc1O)C(=O)Nc1ccccc1OC(F)(F)C(F)F,x,103*,-1,x,-20,x
O=C(N[C@H](CO)[C@H](O)c1ccc([N+](=O)[O-])cc1)C(Cl)Cl,0,101*,1,14,-6,6
CCOC(=O)c1ccc(NC(=O)c2nc[nH]c2C(=O)N[C@@H](Cc2ccccc2)C(=O)OC(C)(C)C)cc1,12,56*,2,25,-18,1
Cc1sc(NC(=O)C2C3C=CC(C3)C2C(=O)O)c(C(N)=O)c1-c1ccc(C(C)C)cc1 (stereo not drawn),21,53*,5,20,3,22
Cc1nnc(NC(=O)c2ccc(S(=O)(=O)N3CC(C)CC(C)C3)cc2)o1 (stereo not drawn),9,54*,6,2,9,21
Cc1ccccc1OCc1nc2ccccc2c(=O)n1/N=C/c1c[nH]c2ccccc12,-4,7,5,-21,-14,0
COc1ccc(COC(=O)C2CCN(C(=O)c3ccc(Cl)cc3)CC2)cc1F,2,x,-3,27,-8,-3
CCCCCCCCCCCCCCCC[N+](C)(C)Cc1ccc(F)cc1,x,x,6,x,115*,x
NC1=NC(=O)/C(=C/c2cn(Cc3ccccc3)c3ccccc23)S1,24,0,-5,28,-13,25
Cc1c(C(=O)N2CCOCC2)oc2ccc(S(=O)(=O)N3CCCC3)cc12,7,3,-2,-1,-39,8
CN1C(=O)/C(=C/c2ccc(C(F)(F)F)cc2)Sc2ccc(C(=O)N3CCN(c4ccccn4)CC3)cc21,12,104*,0,10,-9,16
CC1CC(C)CN(c2cc(N(C)CCO)c([N+](=O)[O-])c3nonc23)C1 (stereo not drawn),19,7,0,5,3,7

# Screening results: PubChem, several laboratories
